An excerpt weighted towards active compounds, which were near 6.9% of everything screened.
IL1B secr inh = blocks inflammasome-driven IL-1 beta release | activity change, % at 57.5 µM | 360,000 compounds, 4.7% hits | AID 743279 | THP-1 LPS/ATP IL-1B secretion, AlphaLISA, 16 h; hits give low values; in the data active means activity change below about -50%; inconclusive means mostly about -30% to -49%
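THP-1 cells pretreated 1 hr with compounds (up to 57.5 uM final), then stimulated with LPS (250 ng/mL final) plus ATP (1.25 mM final); secreted IL-1B measured by AlphaLISA after 16 hr, decreased signal indicating inhibition.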
Vif-A3F inh = blocks the Vif interaction with APOBEC3F | HeLa A3F-eYFP + Vif (tagged APOBEC3F with the HIV-1 protein that degrades it), YFP fluorescence increase | 390,000 compounds, 0.2% hits | AID 602313 | Potency, µM (series often up to 46.1 µM); further: nearly all actives have a fitted effect of over 65% in size
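Fluorescence increase (Ex 488/Em 500-530) after overnight compound treatment at 37 deg C flags inhibition of Vif-driven A3F-eYFP loss in stable HeLa A3F-eYFP/Vif cells seeded overnight beforehand.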
SW480 rereplic = DNA re-replication induction in SW480 cells; SW480 DNA re-replication, Hoechst DNA content imaging, 48 h; Potency, µM (top dose mostly 46.1 µM), actives largely listed as activators; 340,000 compounds, 1.8% hits; AID 624297; further: nearly all actives have a fitted effect of over 55% in size
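Treated cells incubate 48 hr (37 C, 5% CO2), are stained 40 min with Hoechst, and nuclear fluorescence is enumerated; a rise in nuclei with high DNA signal marks re-replication.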
Giardia killer = Giardia lamblia killing; Giardia lamblia trophozoite viability; activity change, % at 7.66 µM, hits read low; 340,000 compounds, 0.15% hits; AID 540267; in the data active means activity change below about -80%; inconclusive means between about -30% and that limit;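 further: parasites exposed to compound for two days anaerobically before the ATP read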
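Compounds were tested on trophozoites seeded at 100 cells/well and held 48 hrs at 37 deg C anaerobically. An ATP-based luminescent kit measured the remaining live cells.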
Vif-APOBEC3G blk = Vif-A3G binding inhibition. 410,000 compounds, 0.076% hits. Potency, µM (top dose mostly 46.1 µM), most hits filed as inhibitors. AID 602310. Q9HC16. HeLa A3G-eYFP + Vif (tagged APOBEC3G with the HIV-1 protein that degrades it), YFP fluorescence, overnight; further: nearly all actives have a fitted effect of over 60% in size
Target sequence (Q9HC16 whole entry, looked up): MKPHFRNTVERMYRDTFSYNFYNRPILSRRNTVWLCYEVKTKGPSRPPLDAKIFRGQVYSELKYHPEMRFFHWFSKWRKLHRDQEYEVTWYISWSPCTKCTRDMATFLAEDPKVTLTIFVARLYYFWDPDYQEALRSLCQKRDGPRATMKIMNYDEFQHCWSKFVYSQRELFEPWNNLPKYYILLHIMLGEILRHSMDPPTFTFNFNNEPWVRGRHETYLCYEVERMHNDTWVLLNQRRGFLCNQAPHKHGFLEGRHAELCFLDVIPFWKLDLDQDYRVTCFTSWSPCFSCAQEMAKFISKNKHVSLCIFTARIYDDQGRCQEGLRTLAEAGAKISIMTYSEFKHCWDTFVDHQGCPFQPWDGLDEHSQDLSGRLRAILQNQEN
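HeLa cells stably expressing Vif and C-terminally eYFP-tagged A3G, seeded overnight at 37 deg C, then exposed to compound by pintool overnight at 37 deg C. Rise in yellow fluorescence (Ex 488/Em 500-530, Acumen) marks blocked Vif-driven A3G degradation.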
MCF10A rereplic = induces DNA re-replication in MCF 10a normal breast cells; MCF 10A DNA re-replication, Hoechst nuclear intensity, 48 h; Potency, µM (doses to about 46.1 µM), most hits filed as activators; 350,000 compounds, 2.9% hits; further: nearly all actives have a fitted effect of over 50% in size
Hits are given with their value; . = inactive; ? = inconclusive; / = no result given. Unless noted, the call rests on the fitted dose curve; in most records, active means well fitted curve in the direction sought with a large enough effect; inconclusive means small, poorly fitted or top-dose-only effect, or another doubt; inactive means no such curve, though single readings can be large; an effect the other way counts as inactive or inconclusive.

SMILES | IL1B secr inh | Vif-A3F inh | SW480 rereplic | Giardia killer | Vif-APOBEC3G blk | MCF10A rereplic
O=C(c1nc(-c2ccc(Cl)cc2)n2c1CCCCC2)N1CCN(c2ccccc2F)CC1 | / | . | / | / | . | /
COc1ccc(-c2cc(C(F)(F)F)nc(N3CCCCCC3)n2)cc1 | . | . | . | . | . | 23.1µM
Cc1nc(SCC(=O)N2CCNC2=O)c2ccccc2n1 | -95.6 | . | ? | . | . | ?
O=C1C(Cc2ccccc2)Nc2ncnc(N3CCN(c4ccccc4)CC3)c2N1Cc1ccccc1 (configuration not stated) | -59 | . | . | . | . | .
Cc1sc2ncn(CC(=O)N3CCN(c4ccc(Cl)cc4)CC3)c(=O)c2c1S(=O)(=O)N1CCN(c2ncccn2)CC1 | / | . | / | / | . | /
Cc1ccc(Cn2c(-c3nonc3N)nc3ccccc32)cc1 | . | . | . | . | . | .
CC(C)CCNC(=O)C1CCN(Cc2cccc(OCc3ccccc3)c2)CC1 | -57.1 | . | ? | . | . | ?
COc1ccc(NC(=O)Cn2c3ncccc3c(=O)n2-c2ccc(C)c(C)c2)c(OC)c1 | / | . | / | / | . | /
Clc1ccc(CN2CCC(c3nc4ccc(Cl)cc4[nH]3)CC2)cc1 | -61 | . | ? | . | . | ?
O=C(CN1C2=NCCN2c2ccccc21)c1ccc2c(c1)OCO2 | -81 | . | . | . | . | ?
COc1ccccc1/C=C(\C#N)c1nc(-c2cc3ccccc3oc2=O)cs1 | / | . | / | / | . | /
O=[N+]([O-])c1cccc(C2CC(c3ccccc3)=NN2c2ccccc2)c1 (configuration not stated) | ? | . | . | . | . | .
CC1=NOC(=O)/C1=C\c1ccc(-c2ccc(Br)cc2)o1 | -98.8 | . | ? | . | ? | ?
Fc1ccccc1-c1csc(=Nc2cccnc2)n1CCCn1ccnc1 | ? | . | . | . | . | .
CNc1ccc(C=C2C=CC=C2)cc1 | / | / | / | / | . | /
CCn1c2ccccc2c2cc(NC(=O)c3ccc(=O)oc3)ccc21 | / | 11µM | ? | . | . | 16µM
COc1ccccc1-c1c(C)nn2c(N)c(-c3ccccc3)cnc12 | -74 | ? | . | . | . | ?
COc1nc(N)c(C#N)c(-c2ccc(N(C)CCC#N)cc2)c1C#N | ? | . | . | . | . | 18µM
C=CC[C@@H](Cc1ccc(F)cc1)C(=O)OC[C@@H]1CCCN1C(=O)[C@H](CC=C)CC(=O)N(CCO)Cc1ccccc1 | -60.7 | . | . | . | . | .
Cc1cccc(CN2C(=O)c3ccccc3Sc3ccc(C(=O)NC4CCCCC4)cc32)c1 | / | . | / | / | . | /
O=C(Nc1nc2ccccc2n1Cc1ccccc1)c1ccc(COc2ccccc2[N+](=O)[O-])o1 | . | . | ? | . | . | ?
CCOC(=O)c1cc2c(ccn2C)n1CC(=O)N(CC)CC | . | . | . | . | . | .
Cc1cc(C(=O)NNC(=O)Nc2ccc(Cl)cc2)no1 | . | . | . | . | . | .
Cc1ccc(CNC(=O)C(Cc2ccccc2)NS(=O)(=O)c2ccc(Br)s2)cc1 (configuration not stated) | -75 | . | . | . | . | ?
O=C(N/N=C/c1cccc(C(F)(F)F)c1)c1ccc(O)cc1 | -81.0 | . | . | . | . | .
SMILES | IL1B secr inh | Vif-A3F inh | SW480 rereplic | Giardia killer | Vif-APOBEC3G blk | MCF10A rereplic
O=C(CSc1nc(-c2ccccc2)nc2c1Cc1ccccc1O2)N1CCCCC1 | / | . | / | / | . | /
COCCNC(=O)/C(C#N)=C\c1ccc(CNS(=O)(=O)c2ccccc2)o1 | . | . | . | . | . | .
CCCN1C(=O)/C(=C/c2nc3ccccc3c(=O)[nH]2)c2ccccc21 | . | . | . | . | . | .
Cc1ccccc1N(C(=O)Cn1nnc(-c2ccc(F)cc2)n1)C(C(=O)NC(C)(C)C)c1ccncc1 (configuration not stated) | -57 | . | ? | . | . | .
CCOC(=O)/C=C(C)\C=C\c1c[nH]c2ccccc12 | -64.0 | . | . | . | . | .
CN1Cc2c(N3CCOCC3)nc3sc(C(=O)c4ccccc4)c(N)c3c2CC1(C)C | . | . | ? | . | . | 21µM
CC#CC[N+](C)(C)CCCCCCCCCCCC | . | . | ? | . | . | ?
C(=C\c1nc(N2CCCC2)c2ccccc2n1)/c1ccccc1 | -98 | . | ? | . | . | ?
CCOc1ccc(CCNC(=O)c2cc3c(=O)n(C)c4ccccc4c3n2C)cc1OCC | / | . | / | / | . | /
CC1CCc2c(sc3nc(C(C)(C)C)nc(N4CCN(C(=O)CCl)CC4)c23)C1 (configuration not stated) | -95 | . | 5.2µM | . | . | 15µM
O=C(C1CCN(Cc2ccc(F)cc2)CC1)N(CCc1ccccc1)Cc1ccccc1 | -89.1 | . | . | . | . | ?
Cc1c(Cc2ccc3c(c2)OCO3)sc(NC(=O)c2ccc3ccccc3c2)c1C(N)=O | . | . | . | . | ? | 14.6µM
CNCC(O)CN(c1ccccc1)c1ccccc1 (configuration not stated) | ? | . | . | . | . | ?
CCOC(=O)N1CCC2(CC1)C(C#N)=C(N)Oc1c2sc2nc(C)cc(C)c12 | . | . | ? | . | . | 7.3µM
CCn1ncc(CN2CCCC(C(=O)Nc3cccc(-c4cc5ccccc5[nH]4)c3)C2)c1C (configuration not stated) | -94 | . | ? | . | . | 16µM
Cc1ccc2c(C(=O)CNc3nc(C)c(C)s3)c(C)[nH]c2c1 | / | / | / | / | . | /
CC(C)(C)c1ccc(-c2nc(NCc3cccnc3)c3ccccc3n2)cc1 | -65.5 | . | . | . | . | 13µM
O=C(CCN1CCCCCC1)c1ccccc1 | . | . | . | . | . | .
Cc1nc2ccc(NC(=S)N3CCCC3)cc2nc1C | . | . | . | . | . | 0.73µM
CN(C)c1ccc(CNS(=O)(=O)c2ccc(-c3cc(C(F)(F)F)on3)s2)cc1 | / | . | / | / | . | /
O=[N+]([O-])c1cc(C(F)(F)F)ccc1NC1CCN(Cc2ccccc2)C1 (configuration not stated) | ? | . | . | . | . | .
O=NN(CCCl)C(=O)NC1CCCCC1 | / | / | . | / | / | .

High-throughput results from PubChem BioAssay.
